# From ChEMBL document CHEMBL1961873, “Compounds: GSK PKIS; Assays: Nanosyn kinase panel” (2012)
# Columns and labels:
# [1] = test system: Tyrosine-protein kinase ABL1 (Homo sapiens), P00519 [T315I]; settings: at 1 µM
# [2] = test system: Tyrosine-protein kinase ABL1 (Homo sapiens), P00519 [Y253F]; settings: at 0.1 µM
# [3] = test system: Tyrosine-protein kinase ABL1 (Homo sapiens), P00519 [Y253F]; settings: at 1 µM
# [4] = target: Tyrosine-protein kinase ABL1 (Homo sapiens) (UniProt P00519); settings: at 0.1 µM
# [5] = target: Tyrosine-protein kinase ABL1 (Homo sapiens) (UniProt P00519); settings: at 1 µM
# [6] = target: ALK tyrosine kinase receptor (Homo sapiens) (UniProt Q9UM73); settings: at 0.1 µM
# Sequence of ALK tyrosine kinase receptor (Homo sapiens) (Q9UM73 19-1620 limits assumed): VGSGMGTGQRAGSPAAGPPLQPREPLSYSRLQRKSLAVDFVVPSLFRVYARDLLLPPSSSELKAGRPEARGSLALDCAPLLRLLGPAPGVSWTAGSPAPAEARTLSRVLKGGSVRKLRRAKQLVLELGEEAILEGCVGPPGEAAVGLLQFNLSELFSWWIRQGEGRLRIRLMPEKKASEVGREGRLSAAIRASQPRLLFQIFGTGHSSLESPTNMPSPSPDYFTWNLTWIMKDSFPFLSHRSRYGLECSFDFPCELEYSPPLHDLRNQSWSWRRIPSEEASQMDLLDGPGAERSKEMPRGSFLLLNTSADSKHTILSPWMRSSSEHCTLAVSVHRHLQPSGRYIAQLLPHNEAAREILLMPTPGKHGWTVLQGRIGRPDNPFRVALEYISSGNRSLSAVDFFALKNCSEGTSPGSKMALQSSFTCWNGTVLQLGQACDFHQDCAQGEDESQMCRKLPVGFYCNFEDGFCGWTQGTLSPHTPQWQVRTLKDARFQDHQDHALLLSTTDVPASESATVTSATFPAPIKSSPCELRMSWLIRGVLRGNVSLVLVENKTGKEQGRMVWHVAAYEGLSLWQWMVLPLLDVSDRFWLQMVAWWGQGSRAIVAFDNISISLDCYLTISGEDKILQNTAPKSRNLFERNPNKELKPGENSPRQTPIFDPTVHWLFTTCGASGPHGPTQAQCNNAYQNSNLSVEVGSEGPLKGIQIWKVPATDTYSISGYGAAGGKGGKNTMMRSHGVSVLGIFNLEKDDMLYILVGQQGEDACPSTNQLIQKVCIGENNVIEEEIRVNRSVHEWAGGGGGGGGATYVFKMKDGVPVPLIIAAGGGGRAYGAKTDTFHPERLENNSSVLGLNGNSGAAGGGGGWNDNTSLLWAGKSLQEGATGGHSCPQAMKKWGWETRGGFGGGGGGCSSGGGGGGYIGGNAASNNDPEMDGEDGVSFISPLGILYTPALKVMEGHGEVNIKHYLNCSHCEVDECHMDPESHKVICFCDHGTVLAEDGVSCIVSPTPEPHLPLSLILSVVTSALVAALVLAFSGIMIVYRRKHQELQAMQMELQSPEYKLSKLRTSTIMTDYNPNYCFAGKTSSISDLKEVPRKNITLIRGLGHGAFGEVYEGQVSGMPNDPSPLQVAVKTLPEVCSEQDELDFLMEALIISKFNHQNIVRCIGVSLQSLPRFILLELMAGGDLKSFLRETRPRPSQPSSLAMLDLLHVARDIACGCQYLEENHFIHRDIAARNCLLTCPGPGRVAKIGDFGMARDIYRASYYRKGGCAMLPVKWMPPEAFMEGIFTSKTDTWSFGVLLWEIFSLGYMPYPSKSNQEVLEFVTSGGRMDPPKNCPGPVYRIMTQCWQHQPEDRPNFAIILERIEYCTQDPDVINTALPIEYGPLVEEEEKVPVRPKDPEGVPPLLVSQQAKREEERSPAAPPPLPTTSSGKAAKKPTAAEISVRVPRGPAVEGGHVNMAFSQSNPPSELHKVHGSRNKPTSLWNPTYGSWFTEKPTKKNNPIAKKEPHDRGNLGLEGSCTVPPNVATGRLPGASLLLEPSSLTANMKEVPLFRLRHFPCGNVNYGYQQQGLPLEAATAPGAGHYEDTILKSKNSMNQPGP
# [7] = target: ALK tyrosine kinase receptor (Homo sapiens) (UniProt Q9UM73); settings: at 1 µM
# [8] = target: Tyrosine-protein kinase ABL2 (Homo sapiens) (UniProt P42684); settings: at 0.1 µM
# Sequence of Tyrosine-protein kinase ABL2 (Homo sapiens) (P42684 whole entry): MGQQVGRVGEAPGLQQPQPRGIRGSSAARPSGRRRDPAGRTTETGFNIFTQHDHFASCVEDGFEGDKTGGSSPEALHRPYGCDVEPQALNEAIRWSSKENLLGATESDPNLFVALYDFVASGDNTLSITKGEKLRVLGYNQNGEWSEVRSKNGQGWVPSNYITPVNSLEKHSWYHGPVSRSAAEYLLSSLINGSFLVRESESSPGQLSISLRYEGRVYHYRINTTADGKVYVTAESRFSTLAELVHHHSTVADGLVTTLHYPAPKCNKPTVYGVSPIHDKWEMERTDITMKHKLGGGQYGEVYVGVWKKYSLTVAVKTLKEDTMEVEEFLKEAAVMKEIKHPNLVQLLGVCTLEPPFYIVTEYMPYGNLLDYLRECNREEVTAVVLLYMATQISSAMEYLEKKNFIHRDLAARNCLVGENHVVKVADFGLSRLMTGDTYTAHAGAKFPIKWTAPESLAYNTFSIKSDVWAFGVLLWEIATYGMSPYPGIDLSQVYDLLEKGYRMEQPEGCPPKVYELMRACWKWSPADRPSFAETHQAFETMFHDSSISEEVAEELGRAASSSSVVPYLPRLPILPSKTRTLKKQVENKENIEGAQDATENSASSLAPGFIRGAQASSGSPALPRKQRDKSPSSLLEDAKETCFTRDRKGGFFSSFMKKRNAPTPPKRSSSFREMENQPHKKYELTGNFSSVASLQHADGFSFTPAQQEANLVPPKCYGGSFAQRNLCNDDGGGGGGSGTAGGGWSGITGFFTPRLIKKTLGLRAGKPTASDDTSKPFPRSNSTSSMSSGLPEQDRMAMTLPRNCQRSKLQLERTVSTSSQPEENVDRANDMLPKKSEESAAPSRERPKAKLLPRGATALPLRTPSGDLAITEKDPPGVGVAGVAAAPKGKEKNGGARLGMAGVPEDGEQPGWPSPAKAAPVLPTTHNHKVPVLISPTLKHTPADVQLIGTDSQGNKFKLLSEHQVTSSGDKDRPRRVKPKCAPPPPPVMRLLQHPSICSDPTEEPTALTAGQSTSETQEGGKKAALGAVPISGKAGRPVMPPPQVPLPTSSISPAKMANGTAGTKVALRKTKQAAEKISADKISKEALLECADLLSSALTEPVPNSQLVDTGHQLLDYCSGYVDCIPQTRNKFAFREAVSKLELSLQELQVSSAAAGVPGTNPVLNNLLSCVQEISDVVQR
# [9] = target: Tyrosine-protein kinase ABL2 (Homo sapiens) (UniProt P42684); settings: at 1 µM
# [10] = target: Tyrosine-protein kinase receptor UFO (Homo sapiens) (UniProt P30530); settings: at 0.1 µM;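 further: values are mean percent inhibition of AXL from the GSK PKIS screen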
# Sequence of Tyrosine-protein kinase receptor UFO (Homo sapiens) (P30530 whole entry): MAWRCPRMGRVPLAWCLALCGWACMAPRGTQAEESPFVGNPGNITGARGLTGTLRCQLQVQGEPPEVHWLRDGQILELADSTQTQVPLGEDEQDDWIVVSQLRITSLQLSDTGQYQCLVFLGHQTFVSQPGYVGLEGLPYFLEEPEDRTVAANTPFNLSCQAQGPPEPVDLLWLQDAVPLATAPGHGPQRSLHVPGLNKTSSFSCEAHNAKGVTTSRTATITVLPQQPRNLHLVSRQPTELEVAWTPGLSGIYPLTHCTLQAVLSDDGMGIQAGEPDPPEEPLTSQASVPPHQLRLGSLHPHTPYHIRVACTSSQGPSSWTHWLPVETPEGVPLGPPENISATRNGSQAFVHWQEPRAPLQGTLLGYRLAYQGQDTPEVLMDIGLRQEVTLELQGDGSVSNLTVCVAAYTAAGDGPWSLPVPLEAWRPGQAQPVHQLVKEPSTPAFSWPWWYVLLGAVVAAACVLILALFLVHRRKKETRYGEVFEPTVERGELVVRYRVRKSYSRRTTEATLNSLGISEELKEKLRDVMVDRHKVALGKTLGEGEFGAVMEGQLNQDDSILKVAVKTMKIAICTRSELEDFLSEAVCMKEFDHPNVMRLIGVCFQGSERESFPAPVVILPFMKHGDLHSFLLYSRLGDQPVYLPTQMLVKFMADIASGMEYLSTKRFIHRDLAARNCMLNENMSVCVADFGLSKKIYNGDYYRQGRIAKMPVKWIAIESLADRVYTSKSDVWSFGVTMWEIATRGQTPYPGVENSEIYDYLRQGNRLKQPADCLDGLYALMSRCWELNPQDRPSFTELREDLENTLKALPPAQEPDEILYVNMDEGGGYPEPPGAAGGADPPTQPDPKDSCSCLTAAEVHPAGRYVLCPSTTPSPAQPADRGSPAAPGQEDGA
SMILES,inhibition [1],inhibition [2],inhibition [3],inhibition [4],inhibition [5],inhibition [6],inhibition [7],inhibition [8],inhibition [9],inhibition [10]
CS(=O)(=O)CCNCc1nc(-c2ccc3ncnc(Nc4ccc(OCc5cccc(C(F)(F)F)c5)cc4)c3c2)cs1,1.2%,1.32%,0.85%,3.97%,6.56%,2.68%,6.49%,1.49%,4.56%,-5.39%
COc1cc(/C=N/Nc2ncnc3c2cnn3C(C)C)ccc1O,47.8%,37%,82.2%,23.3%,73.7%,0.72%,4.12%,16.7%,68.5%,-0.67%
CN(C)C(=O)O[C@@H]1CN[C@@H](C#Cc2cc3ncnc(Nc4ccc(OCc5cccc(F)c5)c(Cl)c4)c3s2)C1,-0.07%,1.53%,3.44%,1.35%,6.2%,1.27%,1.3%,1.71%,8.08%,-0.96%
Cc1ccc2c(-c3ccnc(Nc4ccc5c(c4)OCCO5)n3)c(-c3ccc(C(F)(F)F)cc3)nn2n1,-0.15%,0.22%,4.3%,2.59%,4.52%,2.45%,1.5%,2.56%,5%,0.41%
ON=C1CCc2cc(-c3nc(C4CCNCC4)[nH]c3-c3ccncc3)ccc21,1.59%,0.98%,1.65%,1.37%,4.12%,2.45%,4.92%,2.12%,6.46%,-1.8%
[O-][S+]1CCN(Cc2ccc(-c3ccc4ncnc(Nc5ccc(OCc6ccccc6)c(Cl)c5)c4c3)o2)CC1,1.03%,0.95%,2.06%,2.3%,4.26%,2.04%,8.58%,1.82%,3.39%,-2.39%
NS(=O)(=O)c1ccc(-c2cc3ccncc3cc2OCc2ccccc2)cc1,3.49%,5.3%,3.98%,3.52%,7.38%,4.77%,15.5%,3.51%,6.27%,-5.69%
O=S(=O)(CCOCc1ccc(-c2ccc3ncnc(Nc4ccc(OCc5cccc(F)c5)c(Cl)c4)c3c2)o1)c1ccccc1,0.23%,1.1%,1.05%,2.88%,5.13%,0.65%,3.74%,2.62%,6.65%,-0.96%
CCS(=O)(=O)c1ccc(OC)c(Nc2ncc(-c3cccc(OC)c3)o2)c1,26.5%,48.5%,86.3%,29.8%,77.7%,2.9%,8.1%,27.3%,72.6%,-3.48%
FC(F)(F)c1ccc(-c2nn3ncccc3c2-c2ccnc(Nc3ccc4c(c3)OCCO4)n2)cc1,9.38%,0.98%,7.07%,5.3%,13.7%,-1.39%,1.59%,5.58%,9.47%,8.69%
Nc1nccc(-c2c(-c3ccc(F)cc3)nn3cc(C(F)(F)F)ccc23)n1,1.21%,1.01%,-0.43%,0.6%,0.4%,3.84%,5.16%,2.16%,3.62%,0.67%
N#Cc1c(NC(=O)c2ccccc2F)sc2c1CCCC2,0.12%,-0.24%,0.05%,0.07%,1.47%,-1.14%,1.02%,-0.22%,1.82%,1.78%
Cc1ccc2c(-c3ccnc(Nc4cccc(C(F)(F)F)c4)n3)c(-c3ccccc3)nn2n1,20.8%,12.2%,53.3%,7.07%,36.1%,3.25%,3.77%,-9.35%,33.7%,-5.69%
Cc1ccc2c(c1)/C(=N/Nc1ccc(S(N)(=O)=O)cc1)C(=O)N2,7.37%,-0.42%,7.64%,0.83%,8.09%,0.89%,2.77%,3.63%,12.1%,-1.65%
C[C@@H](Oc1cc(-n2cnc3ccc(OC[C@@H](O)CO)cc32)sc1C(N)=O)c1ccccc1Cl,12.4%,-0.46%,10.3%,-0.45%,11.7%,-0.7%,4.65%,0.97%,7.64%,2.21%
Cc1cc(O)cc(C)c1/C=C/c1cncc(C(=O)N(C)C)c1,1.49%,2.53%,14.2%,6.26%,17.9%,1.7%,3.57%,4.85%,12%,-0.49%
NS(=O)(=O)c1ccc(NC=C2C(=O)Nc3ccc4ncsc4c32)cc1,61.6%,10.6%,48.7%,7.95%,44.8%,7.33%,32.2%,5.56%,31.4%,-4.15%
CN(C)C(=O)O[C@H]1CN[C@H](C#Cc2cc3ncnc(Nc4ccc(OCc5cccc(F)c5)c(Cl)c4)c3s2)C1,1.25%,4.89%,4.19%,3.76%,8.35%,2.82%,5.03%,3.49%,6.24%,-3.4%
COc1cc2ncn(-c3cc(OCc4ccccc4S(C)(=O)=O)c(C#N)s3)c2cc1OC,32.6%,13.8%,48.8%,9.66%,49%,4.25%,9.85%,4.77%,18%,–

SMILES,inhibition [1],inhibition [2],inhibition [3],inhibition [4],inhibition [5],inhibition [6],inhibition [7],inhibition [8],inhibition [9],inhibition [10]
NS(=O)(=O)c1ccc(Nc2cc(-c3cccc(O)c3)n[nH]2)cc1,7.24%,6.94%,11.8%,5.23%,11.4%,3.58%,7.98%,5.93%,6.81%,–
COc1ccc(-c2nn3ncccc3c2-c2ccnc(Nc3cccc(C(F)(F)F)c3)n2)cc1,5.9%,1.53%,5.56%,5.5%,4%,3.3%,5.15%,2.28%,6.55%,-4.48%
Cc1cc(Cl)cc2c1NC(=O)C2=NNc1ccc(S(N)(=O)=O)cc1,4.99%,3.5%,6.19%,2.11%,7.99%,0.72%,1.88%,3.13%,7.59%,-3.23%
Nc1ccc(C#Cc2cncnc2Nc2ccc(OCc3cccc(F)c3)c(Cl)c2)cc1,1.84%,1.89%,2.12%,3.72%,4%,3.7%,3.34%,3.43%,4.12%,-4.2%
CS(=O)(=O)Nc1cccc(-c2ccc3c(NC(=O)C4CC4)n[nH]c3c2)c1,30.6%,1.55%,11.8%,1.81%,17.9%,0.61%,1.09%,2.46%,3.55%,0.1%
CC(C)c1ccc(Nc2nccc(-c3cnn4ncccc34)n2)cc1,10.6%,4.68%,10%,3.33%,13.3%,4.56%,23.7%,4.44%,10.6%,-4.19%
O=C(Nc1ccc(Oc2ccc3[nH]c(NC(=O)c4ccco4)nc3c2)cc1)Nc1cc(C(F)(F)F)ccc1F,94.4%,38%,84%,27.9%,72.2%,-1.81%,7.58%,35.6%,66.4%,16.1%
COc1ccc2ncnc(Nc3ccc(OCc4ccccc4)cc3)c2c1,3.21%,2.03%,1.02%,1.65%,4.79%,0.66%,0.87%,2.72%,4.53%,-3.58%
CN1CCN(C(=O)c2ccc(NC(=O)Nc3ccc(N(C)c4ccnc(Nc5ccc(CS(C)(=O)=O)cc5)n4)cc3)cc2)CC1,61.5%,8.21%,48.1%,9.79%,43.9%,1.71%,10.3%,21.9%,56.5%,-3.75%
NS(=O)(=O)c1cccc(-c2cc3ccncc3cc2OCc2ccccc2)c1,2.66%,2.88%,5.09%,4.3%,12.2%,2.82%,7.12%,4.36%,15.2%,-7.61%
COc1cccc(-n2ncc3c(N/N=C/c4ccc(C)cc4)ncnc32)c1,23.2%,31.8%,76.1%,13%,62.1%,12.4%,22.3%,64.2%,40.5%,-3.91%
Cc1ccc(NC(=O)CC2CC2)cc1-c1ccc(C(=O)NCC2CC2)cc1,2.68%,5.1%,5.33%,6.36%,8.53%,1.68%,3.58%,8.79%,7.68%,-3.14%
Cc1nc(-c2ccccc2)n2nc(NCCCN3CCOCC3)ncc12,7.48%,1.75%,3.67%,5.87%,5.41%,2.79%,4.11%,2.85%,4.35%,-1.08%
CN(C)c1cc2c(Nc3ccc4c(cnn4Cc4ccccc4)c3)ncnc2cn1,-1.27%,1.19%,3.05%,2.46%,5.43%,2.86%,4.13%,1.06%,8.48%,-6.03%
CCS(=O)(=O)c1ccc(OC)c(Nc2nccc(N(C)c3ccc4c(C)n[nH]c4c3)n2)c1,15%,66.4%,92.3%,58%,78.5%,4.29%,12.4%,42%,73.9%,-6.66%
COc1cccc(-n2ncc3c(N/N=C/c4ccc(S(C)(=O)=O)cc4)ncnc32)c1,87%,86.2%,94.7%,62%,73%,-3.22%,-1.6%,45.4%,61.7%,-1.8%
Oc1cccc(-c2nc(-c3ccccc3)[nH]c2-c2ccncc2)c1,8.47%,11.9%,44.9%,8.48%,43.3%,3.1%,4.75%,13.2%,50.8%,-4.03%
Cc1ccc(O)cc1Nc1ccnc2ccc(S(C)(=O)=O)cc12,18.4%,94.9%,96.8%,81.3%,85.5%,2.56%,8.35%,80.8%,–,-7.59%
CC(C)c1ccc2c(c1)NC(=O)/C2=N/Nc1ccc(S(N)(=O)=O)cc1,6.52%,4.59%,28.8%,6.22%,32.8%,-0.35%,2.81%,3.65%,25.7%,-0.26%
